# PubChem BioAssay (NCATS)
# Several values for one entry are separate records, joined by “and”; a condition that tells them apart may be missing. Equal values may be shown once. Records with an inconclusive call do not appear. Entries that show only a call come without a potency. Unmarked numbers belong to inactive results. Activity calls are given as the source filed them. The call rests on the fitted dose curve; in most records, active means well fitted inhibition curve with a large enough effect; inconclusive means small, poorly fitted or top-dose-only effect; inactive means flat fitted curve, though single readings scatter.
# Columns and labels:
# [1] = system: PC15; assay: qHTS profiling for inhibitors of Plasmodium falciparum proliferation (AID 504749); conditions: P. falciparum in erythrocytes, SYBR Green DNA, 72 h; series mostly up to 28.7 µM
# Summary of the method: (§1)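 SYBR Green fluorescence (ex 485 nm, em 535 nm) reports parasite DNA after 72 h compound exposure of infected red cells at 0.3% parasitemia, 2.5% hematocrit; signal normalized to 0.29 uM artemisinin and vehicle wells.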
# [2] = system: PC26; assay: as above; conditions: P. falciparum in erythrocytes, SYBR Green DNA, 72 h; series mostly up to 28.7 µM
# Summary of the method: as §1
# [3] = system: PC49; assay: as above; conditions: P. falciparum in erythrocytes, SYBR Green DNA, 72 h; series mostly up to 28.7 µM
# Summary of the method: as §1
# [4] = system: SC27B; assay: as above; conditions: P. falciparum in erythrocytes, SYBR Green DNA, 72 h; series mostly up to 28.7 µM
# Summary of the method: as §1
# [5] = system: TAB109; assay: as above; conditions: P. falciparum in erythrocytes, SYBR Green DNA, 72 h; series mostly up to 28.7 µM
# Summary of the method: as §1
# [6] = system: TAB165; assay: as above; conditions: P. falciparum in erythrocytes, SYBR Green DNA, 72 h; series mostly up to 28.7 µM
# Summary of the method: as §1
# [7] = system: W2; assay: as above; conditions: P. falciparum in erythrocytes, SYBR Green DNA, 72 h; series mostly up to 28.7 µM
# Summary of the method: as §1
# [8] = system: CRL-7250; assay: Cytotoxic Profiling of Annotated Libraries Using Quantitative High-Throughput Screening (AID 1296008); conditions: Five cell lines viability, CellTiter-Glo ATP luminescence, 48-72 h; max response: active compounds read low
# Summary of the method: (§2)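 Cells exposed to compounds for 48 or 72 hr at 37 degrees Celsius. Viability read as ATP-coupled luminescence with CellTiter-Glo after 10 min at room temperature.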
# [9] = system: HEK293; assay: as above; conditions: Five cell lines viability, CellTiter-Glo ATP luminescence, 48-72 h; max response: active compounds read low
# Summary of the method: as §2
# [10] = system: HaCat; assay: as above; conditions: Five cell lines viability, CellTiter-Glo ATP luminescence, 48-72 h; max response: active compounds read low
# Summary of the method: as §2
# [11] = system: KB-3-1; assay: as above; conditions: Five cell lines viability, CellTiter-Glo ATP luminescence, 48-72 h; max response: active compounds read low
# Summary of the method: as §2
# [12] = system: NIH3T3; assay: as above; conditions: Five cell lines viability, CellTiter-Glo ATP luminescence, 48-72 h; max response: active compounds read low
# Summary of the method: as §2
# [13] = system: MCC-13; assay: qHTS assay to identify novel small-molecules to repurpose for Merkel cell carcinoma treatment (AID 1296009); conditions: MCC and control cell lines, CellTiter-Glo viability, 72 h; series mostly up to 46 µM
# Summary of the method: (§3)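 CellTiter-Glo luminescence after 72 hr compound exposure at 37 degree celsius gave cell viability. Libraries NPC and MIPE were run as 8- and 11-point dose responses; RLUs normalized to DMSO (negative) and no-cell (cytotoxicity) controls.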
# [14] = system: MKL-1; assay: as above; conditions: MCC and control cell lines, CellTiter-Glo viability, 72 h; series mostly up to 46 µM
# Summary of the method: as §3
# [15] = system: MKL-2; assay: as above; conditions: MCC and control cell lines, CellTiter-Glo viability, 72 h; series mostly up to 46 µM
# Summary of the method: as §3
# [16] = system: NIH3T3; assay: as above; conditions: MCC and control cell lines, CellTiter-Glo viability, 72 h; at 44.8 µM (top of the series) unless noted
# Summary of the method: as §3
# [17] = system: MCC-26; assay: as above; conditions: MCC and control cell lines, CellTiter-Glo viability, 72 h; series mostly up to 46 µM
# Summary of the method: as §3
# [18] = system: HEK293T; assay: as above; conditions: MCC and control cell lines, CellTiter-Glo viability, 72 h; at 44.8 µM (top of the series) unless noted
# Summary of the method: as §3
# [19] = system: HACAT; assay: as above; conditions: MCC and control cell lines, CellTiter-Glo viability, 72 h; at 44.8 µM (top of the series) unless noted
# Summary of the method: as §3
# [20] = system: TAB113; assay: qHTS profiling for inhibitors of Plasmodium falciparum proliferation (AID 504749); conditions: P. falciparum in erythrocytes, SYBR Green DNA, 72 h; series mostly up to 28.7 µM
# Summary of the method: as §1
# Further: nearly all actives have a fitted effect of over 60% in size.
# Potency means the concentration at half of the fitted maximal effect.
smiles,measurement,setting,value
C[C@]12CCC(=O)C=C1CC[C@H]1[C@@H]3CC[C@](O)(C(=O)CO)[C@@]3(C)C[C@H](O)[C@@]12F,Potency,[1],inactive
same,Potency,[2],inactive
same,Potency,[3],inactive
same,Potency,[4],inactive
same,Potency,[5],inactive
same,Potency,[6],inactive
same,Potency,[7],inactive
same,max response,[8],-14.8%
same,max response,[9],-5.58%
same,max response,[10],-3.35%
same,max response,[11],18.3% and -1.2%
same,outcome,[12],inactive
same,Potency,[13],inactive
same,Potency,[14],inactive
same,Potency,[15],inactive
same,outcome,[16],inactive
NC[C@H]1O[C@H](O[C@H]2[C@H](O[C@@H]3O[C@H](CO)[C@@H](O)[C@H]3O)C(O)[C@H](N)C[C@@H]2N)[C@H](N)[C@@H](O)[C@@H]1O (stereo not given in full),max response,[8],-0.227%
same,max response,[9],0.11%
same,max response,[10],-0.678%
same,outcome,[12],inactive
same,"activity change, negative = cytotoxicity",[13],8.98% [at 9.22 µM]
same,"activity change, negative = cytotoxicity",[17],5.57% [at 9.22 µM]
same,"activity change, negative = cytotoxicity",[14],2.77% [at 9.22 µM]
same,"activity change, negative = cytotoxicity",[15],-8.12% [at 9.22 µM]
same,outcome,[16],inactive [at 9.27 µM]
CC1(C)OC[C@@H](COC(=O)CCc2ccc(OC[C@@H](O)CNCCNC(=O)N3CCOCC3)cc2)O1,outcome,[8],inactive
same,outcome,[9],inactive
same,max response,[10],3.95%
same,max response,[12],4.95%
same,outcome,[18],inactive
same,Potency,[13],inactive
same,Potency,[17],inactive
same,Potency,[14],inactive
same,Potency,[15],inactive
CC(=O)[C@H]1CC[C@H]2[C@@H]3C[C@H](C)C4=CC(=O)CC[C@]4(C)[C@H]3[C@@H](O)C[C@]12C,outcome,[8],inactive
same,max response,[10],-3.2%
same,max response,[11],30.5%
same,outcome,[12],inactive
same,Potency,[13],inactive
same,Potency,[17],inactive
same,Potency,[14],inactive
same,Potency,[15],inactive
same,outcome,[16],inactive
Cc1ccccc1C(=O)Nc1ccc(C(=O)N2CCCC(N(C)C)c3ccccc32)cc1 (stereo not given),Potency,[8],23.7 µM (active)
same,Potency,[9],3.35 µM (active) and 5.8 µM (active)
same,Potency,[12],9.44 µM (active)
same,Potency,[13],inactive
same,Potency,[17],inactive
same,Potency,[14],inactive
same,Potency,[15],inactive
O=C(OCC(O)CO)c1ccccc1Nc1ccnc2cc(Cl)ccc12 (stereo not given),outcome,[8],inactive
same,max response,[10],-6.51%
same,max response,[11],1.57%
same,Potency,[13],inactive
same,Potency,[17],inactive
same,Potency,[14],inactive
CC1(C)O[C@@H]2C[C@H]3[C@@H]4CCC5=CC(=O)CC[C@]5(C)[C@@]4(F)[C@@H](O)C[C@]3(C)[C@]2(C(=O)CCl)O1,max response,[8],2.38%
same,outcome,[10],inactive
same,max response,[11],33.4%
same,max response,[12],-10.1%
same,outcome,[19],inactive
same,Potency,[13],inactive
same,Potency,[17],inactive
same,Potency,[14],inactive
same,Potency,[15],inactive
C=C(CC)C(=O)c1ccc(OCC(=O)O)c(Cl)c1Cl,Potency,[20],14.1 µM (active)
same,Potency,[6],12.6 µM (active)
same,max response,[8],-16.5%
same,max response,[10],-11.5%
same,max response,[11],-0.176%
same,max response,[12],-16.2%
same,Potency,[17],inactive
same,Potency,[14],8.41 µM (active)
same,Potency,[15],15 µM (active)
CN(C)CC/C=C1\c2ccccc2Sc2ccc(Cl)cc21,Potency,[1],11.2 µM (active)
same,Potency,[3],11.2 µM (active)
same,Potency,[6],7.94 µM (active)
same,Potency,[7],2.69 µM (active)
same,max response,[8],-3.17%
same,outcome,[10],inactive
same,max response,[11],-2.56%
same,max response,[12],-4.42%
same,outcome,[19],inactive
same,Potency,[13],inactive
same,Potency,[17],inactive
same,Potency,[15],11.9 µM (active)
C=C1C(=C/C=C2\CCC[C@]3(C)[C@@H]([C@H](C)/C=C/[C@@H](O)C4CC4)CC[C@@H]23)C[C@@H](O)C[C@@H]1O,outcome,[8],inactive
same,outcome,[10],inactive
same,max response,[11],29.7%
same,max response,[12],-35.8%
same,outcome,[19],inactive
same,Potency,[13],inactive
CN(C)CCCOc1nn(Cc2ccccc2)c2ccccc12,Potency,[1],inactive
same,Potency,[3],inactive
same,Potency,[4],inactive
same,Potency,[5],inactive
same,Potency,[20],inactive
same,Potency,[7],2.28 µM (active)
same,max response,[8],1.45%
same,max response,[10],3.55%
same,max response,[11],-14.4% and -24.2%
same,Potency,[13],inactive
same,Potency,[17],inactive
same,Potency,[14],inactive
CC(=O)c1ccc2c(c1)N(CCCN1CCC(CCO)CC1)c1ccccc1S2,Potency,[1],inactive
same,Potency,[3],inactive
same,Potency,[4],inactive
same,Potency,[5],inactive
same,Potency,[20],inactive
same,Potency,[6],inactive
same,Potency,[7],1.02 µM (active)
same,max response,[8],-7.11%
same,outcome,[10],inactive
same,max response,[11],-5.25%
same,outcome,[19],inactive
same,Potency,[13],inactive
same,Potency,[17],inactive
same,Potency,[14],inactive
same,Potency,[15],21.1 µM (active)
Oc1ccc(Cl)c2cccnc12,Potency,[1],inactive
same,Potency,[2],inactive
same,Potency,[3],inactive
same,Potency,[4],inactive
same,Potency,[5],inactive
same,Potency,[20],inactive
same,Potency,[6],inactive
same,outcome,[8],inactive
same,outcome,[10],inactive
same,max response,[11],-11.9%
same,outcome,[19],inactive
c1ccc(CNCCNCc2ccccc2)cc1,Potency,[3],3.55 µM (active)
same,Potency,[7],4.26 µM (active)
same,max response,[8],-8.49%
same,outcome,[10],inactive
same,max response,[11],-3.68%
same,outcome,[19],inactive
same,Potency,[13],inactive
same,Potency,[17],inactive
same,Potency,[14],inactive
CCN(CCCc1ccccc1)CCCc1ccccc1,Potency,[1],inactive
same,Potency,[2],inactive
same,Potency,[3],inactive
same,Potency,[4],inactive
same,Potency,[7],1.28 µM (active)
same,outcome,[8],inactive
same,max response,[10],0.9%
same,max response,[11],-18.5%
same,Potency,[13],inactive
same,Potency,[17],inactive
same,Potency,[14],inactive
